Source: the supplement of paper PMC11732987, “Enantioselective OTUD7B fragment discovery through chemoproteomics screening and high-throughput optimisation” (Communications Chemistry, 2025)

What was measured:
Assay in all cases: log2 ratio of Biotin-Ahx-Ub-VS probe labelling (fragment/DMSO); higher = less target engagement (more negative = stronger competition), active = hit call of the paper (q ≤ 0.05, log2 ratio ≤ -1)
Settings in all cases: compound concentration: 200 uM; treatment time: 3 h
USP34 = USP34 (UniProt Q70CQ2)
Chain of USP34 (Q70CQ2 whole entry, the tested form may be a part): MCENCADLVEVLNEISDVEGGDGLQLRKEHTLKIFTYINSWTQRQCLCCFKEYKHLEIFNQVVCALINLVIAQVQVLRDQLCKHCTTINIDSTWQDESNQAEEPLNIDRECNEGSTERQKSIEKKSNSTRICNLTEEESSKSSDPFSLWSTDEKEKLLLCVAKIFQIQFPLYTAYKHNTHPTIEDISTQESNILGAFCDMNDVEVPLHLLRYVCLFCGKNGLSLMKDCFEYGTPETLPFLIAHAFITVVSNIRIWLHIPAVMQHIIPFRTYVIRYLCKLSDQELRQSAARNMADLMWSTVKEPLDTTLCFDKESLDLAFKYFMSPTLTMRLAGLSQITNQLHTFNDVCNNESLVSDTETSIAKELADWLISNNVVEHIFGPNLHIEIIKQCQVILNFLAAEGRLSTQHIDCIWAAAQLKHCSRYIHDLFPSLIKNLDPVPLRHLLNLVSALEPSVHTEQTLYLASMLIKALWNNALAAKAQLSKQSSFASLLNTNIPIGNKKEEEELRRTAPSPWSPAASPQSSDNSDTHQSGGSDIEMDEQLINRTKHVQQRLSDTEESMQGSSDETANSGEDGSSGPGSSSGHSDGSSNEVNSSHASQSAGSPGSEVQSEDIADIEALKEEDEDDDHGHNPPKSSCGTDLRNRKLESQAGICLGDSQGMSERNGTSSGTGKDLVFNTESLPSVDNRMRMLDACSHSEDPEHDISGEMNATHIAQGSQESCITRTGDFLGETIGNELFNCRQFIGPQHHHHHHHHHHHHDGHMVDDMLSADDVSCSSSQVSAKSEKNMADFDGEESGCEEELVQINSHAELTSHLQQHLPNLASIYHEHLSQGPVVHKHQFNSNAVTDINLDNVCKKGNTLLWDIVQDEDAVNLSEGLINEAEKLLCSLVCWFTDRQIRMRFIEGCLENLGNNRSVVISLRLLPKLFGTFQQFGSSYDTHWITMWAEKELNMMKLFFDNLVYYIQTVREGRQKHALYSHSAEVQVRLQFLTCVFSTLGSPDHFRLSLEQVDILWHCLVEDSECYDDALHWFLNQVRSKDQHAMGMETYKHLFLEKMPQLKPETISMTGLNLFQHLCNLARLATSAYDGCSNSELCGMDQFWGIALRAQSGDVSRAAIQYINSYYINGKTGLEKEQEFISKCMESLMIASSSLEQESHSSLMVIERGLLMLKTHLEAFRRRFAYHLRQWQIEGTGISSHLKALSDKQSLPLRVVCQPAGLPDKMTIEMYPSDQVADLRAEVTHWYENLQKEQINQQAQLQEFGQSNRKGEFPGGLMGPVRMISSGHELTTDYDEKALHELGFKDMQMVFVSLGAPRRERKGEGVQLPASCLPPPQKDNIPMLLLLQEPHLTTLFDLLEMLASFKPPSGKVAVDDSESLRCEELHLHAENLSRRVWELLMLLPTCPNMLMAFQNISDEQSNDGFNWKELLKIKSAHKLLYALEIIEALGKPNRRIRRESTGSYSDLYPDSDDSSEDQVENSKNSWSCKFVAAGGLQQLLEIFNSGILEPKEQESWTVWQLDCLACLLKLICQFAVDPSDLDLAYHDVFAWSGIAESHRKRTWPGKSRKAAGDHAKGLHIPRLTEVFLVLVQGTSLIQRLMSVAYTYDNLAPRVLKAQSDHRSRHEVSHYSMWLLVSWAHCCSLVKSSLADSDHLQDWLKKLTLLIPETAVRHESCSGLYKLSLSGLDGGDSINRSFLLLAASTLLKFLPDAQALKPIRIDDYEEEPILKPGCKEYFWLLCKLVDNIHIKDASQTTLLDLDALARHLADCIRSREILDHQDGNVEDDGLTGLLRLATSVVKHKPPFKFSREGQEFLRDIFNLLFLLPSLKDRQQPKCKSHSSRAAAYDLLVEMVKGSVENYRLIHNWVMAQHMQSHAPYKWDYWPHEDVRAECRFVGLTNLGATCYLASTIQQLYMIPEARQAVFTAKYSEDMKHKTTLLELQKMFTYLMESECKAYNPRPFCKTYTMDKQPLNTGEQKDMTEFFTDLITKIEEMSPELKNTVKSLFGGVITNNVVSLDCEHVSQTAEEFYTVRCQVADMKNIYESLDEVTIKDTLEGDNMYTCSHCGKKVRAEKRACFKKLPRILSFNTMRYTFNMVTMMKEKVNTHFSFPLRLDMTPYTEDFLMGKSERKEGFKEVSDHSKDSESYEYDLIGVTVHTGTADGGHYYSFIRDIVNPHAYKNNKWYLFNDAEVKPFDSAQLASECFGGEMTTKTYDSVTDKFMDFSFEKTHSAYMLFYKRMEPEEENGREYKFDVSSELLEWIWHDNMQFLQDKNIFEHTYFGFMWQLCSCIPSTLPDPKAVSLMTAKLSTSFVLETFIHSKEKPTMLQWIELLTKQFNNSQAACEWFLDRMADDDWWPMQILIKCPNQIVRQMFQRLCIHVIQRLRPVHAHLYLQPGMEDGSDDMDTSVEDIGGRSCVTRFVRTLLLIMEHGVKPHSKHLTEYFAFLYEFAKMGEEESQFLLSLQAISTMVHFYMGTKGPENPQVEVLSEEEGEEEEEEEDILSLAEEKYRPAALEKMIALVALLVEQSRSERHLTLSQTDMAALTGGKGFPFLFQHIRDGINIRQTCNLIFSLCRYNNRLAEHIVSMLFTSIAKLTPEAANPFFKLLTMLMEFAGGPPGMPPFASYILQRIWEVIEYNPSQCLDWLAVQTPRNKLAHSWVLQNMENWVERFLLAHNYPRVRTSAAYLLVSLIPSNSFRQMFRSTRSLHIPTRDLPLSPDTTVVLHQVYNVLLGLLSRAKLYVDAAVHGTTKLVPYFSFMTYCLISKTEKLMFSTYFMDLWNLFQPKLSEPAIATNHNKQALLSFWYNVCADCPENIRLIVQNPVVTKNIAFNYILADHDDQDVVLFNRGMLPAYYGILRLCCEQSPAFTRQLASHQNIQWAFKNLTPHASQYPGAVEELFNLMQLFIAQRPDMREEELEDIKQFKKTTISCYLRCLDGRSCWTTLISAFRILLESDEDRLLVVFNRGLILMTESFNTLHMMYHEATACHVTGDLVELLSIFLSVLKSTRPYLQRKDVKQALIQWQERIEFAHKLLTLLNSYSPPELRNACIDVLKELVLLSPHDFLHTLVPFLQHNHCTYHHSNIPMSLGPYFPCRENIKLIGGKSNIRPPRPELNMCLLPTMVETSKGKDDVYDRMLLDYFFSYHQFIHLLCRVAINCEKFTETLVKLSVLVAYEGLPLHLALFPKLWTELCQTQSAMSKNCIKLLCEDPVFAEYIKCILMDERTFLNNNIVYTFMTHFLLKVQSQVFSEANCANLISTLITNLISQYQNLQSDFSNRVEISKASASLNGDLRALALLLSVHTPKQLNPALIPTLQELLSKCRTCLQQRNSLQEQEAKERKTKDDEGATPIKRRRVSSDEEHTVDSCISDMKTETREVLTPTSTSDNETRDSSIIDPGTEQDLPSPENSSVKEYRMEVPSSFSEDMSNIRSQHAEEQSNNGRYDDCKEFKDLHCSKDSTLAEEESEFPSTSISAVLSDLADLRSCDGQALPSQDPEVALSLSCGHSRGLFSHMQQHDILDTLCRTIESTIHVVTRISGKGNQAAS
Outline: (§1)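 Labelled DUBs were enriched with NeutrAvidin, digested with LysC and trypsin, and run by diaPASEF LC-MS/MS. The labelling used Biotin-Ahx-Ub-VS at 0.5 µM final for 1 h on HEK293T lysate (495 µg per sample) previously treated in triplicate with fragment at 200 µM or vehicle for 3 h. Values are average log2 fragment/vehicle ratios by unpaired t-test on global-median-normalised Spectronaut quantities of proteins with ≥2 unique peptides.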

USP36 = molecular target: T1, USP36 (UniProt Q9P275)
T1 sequence (whole entry): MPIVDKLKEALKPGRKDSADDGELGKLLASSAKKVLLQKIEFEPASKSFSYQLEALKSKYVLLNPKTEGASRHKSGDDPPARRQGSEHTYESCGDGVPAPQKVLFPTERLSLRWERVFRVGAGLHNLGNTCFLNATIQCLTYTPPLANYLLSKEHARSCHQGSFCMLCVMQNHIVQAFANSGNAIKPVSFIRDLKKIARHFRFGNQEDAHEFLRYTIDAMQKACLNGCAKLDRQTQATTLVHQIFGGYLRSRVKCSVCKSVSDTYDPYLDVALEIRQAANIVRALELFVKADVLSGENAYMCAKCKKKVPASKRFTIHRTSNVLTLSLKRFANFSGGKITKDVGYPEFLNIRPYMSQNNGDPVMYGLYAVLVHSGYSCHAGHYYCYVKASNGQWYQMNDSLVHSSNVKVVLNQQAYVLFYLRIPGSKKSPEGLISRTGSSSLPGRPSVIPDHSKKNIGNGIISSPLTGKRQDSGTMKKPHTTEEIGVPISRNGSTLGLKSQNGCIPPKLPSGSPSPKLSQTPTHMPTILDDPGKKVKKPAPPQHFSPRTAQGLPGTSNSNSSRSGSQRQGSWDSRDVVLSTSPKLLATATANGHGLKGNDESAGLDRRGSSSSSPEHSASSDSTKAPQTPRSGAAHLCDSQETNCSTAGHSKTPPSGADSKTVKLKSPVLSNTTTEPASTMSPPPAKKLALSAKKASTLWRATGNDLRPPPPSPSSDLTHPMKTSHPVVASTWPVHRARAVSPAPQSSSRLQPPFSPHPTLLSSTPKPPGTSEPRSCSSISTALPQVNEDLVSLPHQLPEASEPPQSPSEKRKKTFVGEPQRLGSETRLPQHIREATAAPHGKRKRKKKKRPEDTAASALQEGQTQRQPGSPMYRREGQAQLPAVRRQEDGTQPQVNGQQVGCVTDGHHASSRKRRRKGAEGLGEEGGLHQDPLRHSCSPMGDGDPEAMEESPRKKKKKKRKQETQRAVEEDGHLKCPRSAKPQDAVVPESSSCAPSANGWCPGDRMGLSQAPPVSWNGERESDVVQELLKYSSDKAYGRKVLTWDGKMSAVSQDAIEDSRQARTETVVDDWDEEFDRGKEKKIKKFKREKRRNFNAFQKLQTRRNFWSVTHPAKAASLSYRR
Outline: as §1

USP38 = molecular target: T2, USP38 (UniProt Q8NB14)
T2 sequence (whole entry): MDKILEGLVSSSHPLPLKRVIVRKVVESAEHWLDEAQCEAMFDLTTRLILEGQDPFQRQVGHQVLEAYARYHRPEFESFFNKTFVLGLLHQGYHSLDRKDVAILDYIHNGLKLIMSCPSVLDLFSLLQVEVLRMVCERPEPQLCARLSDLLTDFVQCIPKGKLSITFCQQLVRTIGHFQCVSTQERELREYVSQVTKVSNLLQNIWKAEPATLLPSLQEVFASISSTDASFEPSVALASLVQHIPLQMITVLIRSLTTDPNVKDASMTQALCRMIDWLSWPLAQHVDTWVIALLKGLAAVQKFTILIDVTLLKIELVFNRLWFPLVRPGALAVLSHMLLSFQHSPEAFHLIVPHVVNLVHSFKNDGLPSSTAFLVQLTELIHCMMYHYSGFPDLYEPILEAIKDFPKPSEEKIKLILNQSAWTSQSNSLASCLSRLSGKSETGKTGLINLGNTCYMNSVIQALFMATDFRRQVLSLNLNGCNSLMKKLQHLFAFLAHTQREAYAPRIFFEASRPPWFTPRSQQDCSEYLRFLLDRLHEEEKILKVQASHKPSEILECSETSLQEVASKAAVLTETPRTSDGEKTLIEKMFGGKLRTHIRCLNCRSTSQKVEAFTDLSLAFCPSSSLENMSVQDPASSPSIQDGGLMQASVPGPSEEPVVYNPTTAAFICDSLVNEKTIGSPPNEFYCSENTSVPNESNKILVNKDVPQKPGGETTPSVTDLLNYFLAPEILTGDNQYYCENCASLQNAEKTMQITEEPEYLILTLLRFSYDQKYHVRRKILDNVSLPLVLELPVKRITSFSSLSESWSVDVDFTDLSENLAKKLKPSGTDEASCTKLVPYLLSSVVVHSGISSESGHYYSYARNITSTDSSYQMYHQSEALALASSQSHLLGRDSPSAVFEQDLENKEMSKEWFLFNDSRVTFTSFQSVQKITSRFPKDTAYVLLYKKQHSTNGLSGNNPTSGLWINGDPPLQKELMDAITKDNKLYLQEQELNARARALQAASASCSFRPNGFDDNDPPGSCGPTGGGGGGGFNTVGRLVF
Outline: as §1

USP39 = molecular target: T3, USP39 (UniProt Q53GS9)
T3 sequence (whole entry): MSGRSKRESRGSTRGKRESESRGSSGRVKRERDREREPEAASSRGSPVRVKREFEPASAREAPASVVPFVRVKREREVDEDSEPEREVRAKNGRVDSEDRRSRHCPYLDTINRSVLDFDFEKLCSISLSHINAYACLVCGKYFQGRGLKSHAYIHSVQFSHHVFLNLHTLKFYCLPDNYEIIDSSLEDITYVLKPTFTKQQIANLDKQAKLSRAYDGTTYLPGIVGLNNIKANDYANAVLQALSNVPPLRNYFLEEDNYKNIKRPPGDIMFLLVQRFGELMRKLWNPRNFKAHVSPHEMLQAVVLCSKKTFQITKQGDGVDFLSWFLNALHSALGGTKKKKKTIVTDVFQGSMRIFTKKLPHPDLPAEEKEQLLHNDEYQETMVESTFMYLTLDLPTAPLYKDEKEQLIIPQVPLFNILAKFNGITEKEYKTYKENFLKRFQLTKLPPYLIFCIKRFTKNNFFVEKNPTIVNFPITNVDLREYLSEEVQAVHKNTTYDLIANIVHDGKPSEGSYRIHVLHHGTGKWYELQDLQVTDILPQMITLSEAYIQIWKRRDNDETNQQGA
Outline: as §1

USP4 = molecular target: T4, USP4 (UniProt Q13107)
T4 sequence (whole entry): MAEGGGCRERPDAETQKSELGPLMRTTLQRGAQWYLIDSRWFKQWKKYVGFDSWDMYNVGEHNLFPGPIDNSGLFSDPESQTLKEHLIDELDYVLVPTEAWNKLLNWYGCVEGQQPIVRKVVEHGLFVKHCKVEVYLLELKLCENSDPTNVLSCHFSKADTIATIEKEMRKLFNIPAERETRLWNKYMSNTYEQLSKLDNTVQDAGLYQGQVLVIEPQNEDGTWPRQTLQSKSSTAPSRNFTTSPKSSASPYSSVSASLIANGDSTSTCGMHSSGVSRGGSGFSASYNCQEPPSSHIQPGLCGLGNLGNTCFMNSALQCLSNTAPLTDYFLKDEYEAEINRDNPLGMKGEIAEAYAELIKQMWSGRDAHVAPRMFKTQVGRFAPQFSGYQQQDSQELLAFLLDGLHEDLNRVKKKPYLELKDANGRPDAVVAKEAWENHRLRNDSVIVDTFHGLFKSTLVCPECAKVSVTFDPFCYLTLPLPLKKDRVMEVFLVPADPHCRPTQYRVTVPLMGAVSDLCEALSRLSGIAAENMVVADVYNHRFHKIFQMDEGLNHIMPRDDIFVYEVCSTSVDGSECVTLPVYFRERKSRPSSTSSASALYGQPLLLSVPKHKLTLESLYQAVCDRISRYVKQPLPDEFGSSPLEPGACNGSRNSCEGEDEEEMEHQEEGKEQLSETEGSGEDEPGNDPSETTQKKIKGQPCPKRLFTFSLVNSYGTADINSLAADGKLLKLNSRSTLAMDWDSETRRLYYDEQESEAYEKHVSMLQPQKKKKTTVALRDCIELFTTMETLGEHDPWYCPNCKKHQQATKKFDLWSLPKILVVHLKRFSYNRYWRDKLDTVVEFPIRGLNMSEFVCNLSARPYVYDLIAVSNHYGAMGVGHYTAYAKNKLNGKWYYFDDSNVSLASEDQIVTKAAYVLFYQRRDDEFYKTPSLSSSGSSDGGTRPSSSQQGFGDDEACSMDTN
Outline: as §1

Measured: log2 ratio of Biotin-Ahx-Ub-VS probe labelling

C/C(=C\CNC(=O)CCl)c1cnn(C)c1.Cl
inactive: USP34 -0.267 | USP36 -0.266 | USP38 -0.227 | USP39 0.0033 | USP4 -0.395
